# Results filed as inconclusive are left out. Where a call stands in place of a potency, no number is given. A number with no mark means an inactive call. Calls of active or inactive are those of the source. The call rests on the fitted dose curve; in most records, active means well fitted curve in the direction sought with a large enough effect in the repeat runs; inconclusive means weak or mixed curves; inactive means no such curve, though single readings can be large; an effect the other way counts as inactive or inconclusive.
# Key:
# [1] = qHTS assay to identify small molecule antagonists of the retinoid acid receptor (RAR) signaling pathway - cell viability counter screen (AID 1159551); further: nearly all actives have a fitted effect of over 35% in size; further: potency means the concentration at half of the fitted maximal effect
# Summary of the method: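 C3RL4 RARE-luciferase cells, 1,000/well, incubated overnight, then dosed with compound plus 1 uM retinol (final). After 6 hr at 37 C, viability read by CellTiter-Glo ATP luminescence following 30 min at room temperature.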
# [2] = qHTS assay to identify small molecule antagonists of the retinoic acid receptor (RAR) signaling pathway (AID 1159552; further: nearly all actives have a fitted effect of over 50% in size; further: potency means the concentration at half of the fitted maximal effect)
# Summary of the method: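 Luminescent RARE reporter read-out in C3RL4 cells: 6 hr co-treatment at 37 C of test compounds with retinol at 1 uM final. Cells plated overnight beforehand; luciferase reagent incubated 30 min at room temperature before reading.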
# [3] = qHTS assay to identify small molecule agonists of the retinoic acid receptor (RAR) signaling pathway (AID 1159553); further: potency means the concentration at half of the fitted maximal effect
# Summary of the method: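 C3RL4 RARE-luciferase cells were seeded at 1,000/well and grown overnight at 37 C, then exposed to compounds for 6 hr at 37 C, 5% CO2. Luciferase reagent was added and luminescence was read after 30 min at room temperature.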
# [4] = qHTS assay to identify small molecule antagonists of the estrogen related receptor (ERR) signaling pathway from Tox21 library - cell viability counter screen (AID 1224834); further: nearly all actives have a fitted effect of over 30% in size; further: potency means the concentration at half of the fitted maximal effect
# Summary of the method: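 ERR reporter cells, 2,000 per well, rested 6 h, then exposed to compound in DMSO for 17.5 hours at 37 C. Viability read as fluorescence after 30 min with CellTiter-Fluor.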
# [5] = qHTS assay to identify small molecule antagonists of the estrogen related receptor (ERR) signaling pathway - cell viability counter screen (AID 1224818); further: potency means the concentration at half of the fitted maximal effect; on viability change, negative = cytotoxic: series mostly up to about 46 µM
# Summary of the method: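 ERR cells, 2,000 per well, compound added after 6 h and incubated 17.5 h at 37 C. Viability read by CellTiter-Fluor fluorescence after a further 30 min at 37 C.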
# [6] = qHTS assay to identify small molecule antagonists of the estrogen related receptor signaling pathway with the pleiotropic PPARgamma coactivator (PGC) cell viability counter screen (AID 1224822; further: series mostly up to about 46 µM)
# Summary of the method: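 PGC/ERR cells rested 6 h, then compound-treated 17.5 h at 37 C. CellTiter-Fluor added for 30 min at 37 C, viability measured by fluorescence intensity.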
# [7] = qHTS assay to identify small molecule antagonists of the estrogen related receptor (ERR) signaling pathway (AID 1224819; further: potency means the concentration at half of the fitted maximal effect; nearly all actives have a fitted effect of over 50% in size)
# Summary of the method: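 ERR reporter cell line (NTP) plated at 2,000 cells/well, settled 6 h at 37C/5% CO2, then exposed to LOPAC compounds for 18 h at 37C. One-Glo luciferase luminescence read after 30 min at room temperature.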
# [8] = qHTS assay to identify small molecule agonists of the estrogen related receptor (ERR) signaling pathway (AID 1224820)
# Summary of the method: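 ERR reporter cells (NTP line) plated 2,000/well, incubated 6 h at 37 C/5% CO2, then pinned with compounds in DMSO and held 18 h at 37 C. One-Glo added; luminescence read after 30 min at room temperature.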
# [9] = qHTS assay to identify small molecule agonists of the estrogen related receptor signaling pathway with the pleiotropic PPARgamma coactivator (PGC) (AID 1224823)
# Summary of the method: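 PGC/ERR reporter cells were seeded, rested 6 h at 37 C/5% CO2, then exposed to compounds in DMSO by pin transfer for 18 h at 37 C. Luciferase activity was read as luminescence after One-Glo reagent and 30 min at room temperature.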
smiles,measurement,setting,value
COc1ccc(-n2nc(CCC(=O)N(C)O)cc2-c2ccc(Cl)cc2)cc1,Potency,[1],inactive
same,Potency,[2],inactive
same,Potency,[3],inactive
same,Potency,[4],26.6 µM (active)
Cc1ccc(N)cc1O,Potency,[1],inactive
same,Potency,[2],inactive
same,Potency,[3],12.2 µM (active)
same,Potency,[5],inactive
same,Potency,[6],inactive
CCCCCCCC/C=C\CCCCCCCC(=O)OCCOC(=O)CCCCCCC/C=C\CCCCCCCC,Potency,[1],inactive
same,Potency,[2],inactive
same,Potency,[3],inactive
same,Potency,[4],inactive
CCCC(CC)CCCCCCCN (stereo unspecified),Potency,[1],inactive
same,Potency,[2],inactive
same,Potency,[3],inactive
C/C=C/C=N/NC(=O)c1ccncc1,Potency,[1],inactive
same,Potency,[2],inactive
same,Potency,[3],inactive
same,Potency,[4],inactive
Cc1ccc(CCn2c3c(c4cc(Cl)ccc42)CN(C)CC3)cn1,Potency,[1],inactive
same,Potency,[2],inactive
same,Potency,[3],inactive
CCCCCCCOC(=O)c1ccc(O)cc1,Potency,[1],inactive
same,Potency,[2],inactive
same,Potency,[3],34.4 µM (active)
O=C1Nc2ccc(Cl)cc2[C@@](C#CC2CC2)(C(F)(F)F)O1,Potency,[1],inactive
same,Potency,[2],29.8 µM (active)
same,Potency,[3],inactive
Cc1cc2c(C(C)C)c(O)c(O)c(C=O)c2c(O)c1-c1c(C)cc2c(C(C)C)c(O)c(O)c(C=O)c2c1O,Potency,[1],inactive
same,Potency,[2],inactive
same,Potency,[3],inactive
same,Potency,[5],10.2 µM (active)
same,Potency,[7],2.76 µM (active)
same,outcome,[8],inactive
same,outcome,[9],inactive
same,Potency,[4],13.3 µM (active)
CCCCCCCCCCCCCOP(=O)(O)O,Potency,[1],inactive
same,Potency,[2],inactive
same,Potency,[3],inactive
same,Potency,[4],inactive
C[C@@H]1CC[C@H]2C(C)(C)[C@H]3C[C@@]12CC[C@@]3(C)O,Potency,[1],inactive
same,Potency,[2],inactive
same,Potency,[3],inactive
same,Potency,[4],inactive
C/C=C/C(=O)Oc1c(CCCCCC(C)C)cc([N+](=O)[O-])cc1[N+](=O)[O-],Potency,[1],inactive
same,Potency,[2],17.2 µM (active)
same,Potency,[3],inactive
same,Potency,[4],24.3 µM (active)
CCC1(c2cnc[nH]2)Cc2ccccc2C1,Potency,[1],inactive
same,Potency,[2],inactive
same,Potency,[3],inactive
same,Potency,[4],inactive
O=C(Oc1ccccc1)c1cccc(C(=O)Oc2ccccc2)c1,Potency,[1],inactive
same,Potency,[2],inactive
same,Potency,[3],0.456 µM (active)
same,Potency,[5],inactive
same,Potency,[4],inactive
CCCCNc1c(C(=O)OCC)c(C)nc2c1cnn2CC,Potency,[1],inactive
same,Potency,[2],inactive
same,Potency,[3],inactive
same,Potency,[5],inactive
same,Potency,[6],inactive
same,Potency,[4],inactive
Cc1ccc2ccc3cccc4ccc1c2c34,Potency,[1],inactive
same,Potency,[2],inactive
same,Potency,[3],inactive
same,Potency,[4],inactive
CCN(CC)CCSC(=O)C(c1ccccc1)c1ccccc1,Potency,[1],inactive
same,Potency,[2],26.6 µM (active)
same,Potency,[3],inactive
c1cc2c3c(c1)ccc1cccc(c13)C2,Potency,[1],inactive
same,Potency,[2],inactive
same,Potency,[3],inactive
same,Potency,[4],inactive
O=C(Nc1ccc(Cl)cc1)Nc1ccc(Cl)c(C(F)(F)F)c1,Potency,[1],29.8 µM (active)
same,Potency,[2],23.7 µM (active)
same,Potency,[3],inactive
C[Si](C)(C)Cl,Potency,[1],inactive
same,Potency,[2],inactive
same,Potency,[3],inactive
COC(=O)[C@]1(C)CCC[C@@]2(C)[C@H]1CC=C1C=C(C(C)C)CC[C@@H]12,Potency,[1],inactive
same,Potency,[2],inactive
same,Potency,[3],inactive
same,Potency,[4],inactive
CCCCCCCCCCCCCCCC,Potency,[1],inactive
same,Potency,[2],inactive
same,Potency,[3],inactive
same,Potency,[4],inactive
CN(C)c1ccc(N=Nc2ccccc2C(=O)O)cc1,Potency,[1],inactive
same,Potency,[2],inactive
same,Potency,[3],1.09 µM (active)
same,Potency,[4],48.6 µM (active)
NC(=O)c1ccccc1N,Potency,[1],inactive
same,Potency,[2],inactive
same,Potency,[3],inactive
CN(C)c1ccc(N=NS(=O)(=O)O)cc1,Potency,[1],inactive
same,Potency,[2],inactive
same,Potency,[5],inactive
same,Potency,[6],inactive
Oc1cc2ccccc2cc1O,Potency,[1],inactive
same,Potency,[2],inactive
same,Potency,[4],inactive
CC(C)=CCCC(C)O (stereo unspecified),Potency,[1],inactive
same,Potency,[2],inactive
same,Potency,[4],inactive
CCNc1nc(NC(C)CC)nc(OC)n1 (stereo unspecified),Potency,[1],inactive
same,Potency,[2],inactive
same,Potency,[4],inactive
O=S(=O)(O)CCCN1CCOCC1,Potency,[1],inactive
same,Potency,[2],inactive
same,Potency,[3],inactive
same,Potency,[4],inactive
CC(C)c1cccc(C(C)C)c1N1C(=O)c2ccc(O)cc2C1=O,Potency,[1],61.1 µM (active)
same,Potency,[2],24.3 µM (active)
same,Potency,[6],inactive
CC(C)=CC1CC(C)CCO1 (stereo unspecified),Potency,[1],inactive
same,Potency,[2],inactive
same,Potency,[4],inactive
Clc1cccnc1,Potency,[1],inactive
same,Potency,[2],inactive
same,Potency,[4],inactive
CCC(=O)CC(C)CC (stereo unspecified),"activity change, negative = cytotoxicity",[1],0.29% [at 0.349 µM]
same,"activity, negative = inhibition",[2],-2.26% [at 0.349 µM]
same,"viability change, negative = cytotoxic",[4],2.01% [at 0.349 µM]
CC(C)=CCCC(C)CCOC(=O)C(C)C (stereo unspecified),Potency,[1],inactive
same,Potency,[2],inactive
same,Potency,[4],inactive
O=C1c2c(O)ccc([N+](=O)[O-])c2C(=O)c2c([N+](=O)[O-])ccc(O)c21,Potency,[1],48.1 µM (active)
same,Potency,[2],27.1 µM (active)
same,Potency,[4],27.1 µM (active)
